Source: PubChem BioAssay
The full list was thinned out, with hits kept by preference.
KDM5B inhibitor = Primary screen for KDM5B Histone Demethylases FDH-coupled qHTS; Lysine-specific demethylase 5B (Homo sapiens), Q9UGL1; KDM5B demethylase, FDH-coupled NADH fluorescence (FDH is formaldehyde dehydrogenase); Potency, µM (top dose mostly 57.7 µM), usual class: inhibitors; 220,000 tested, 2.6% active; AID 1347165, 2019; active = well fitted inhibition curve with a large enough effect; note: 0% is about no effect; nearly all actives have a fitted effect of over 70% in size
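Compound dilutions met 200 nM (final) KDM5BΔAP for 10 min at room temperature before substrate addition. The substrate mix held 12.5 µM H3K4me3 with cofactors 25 µM α-ketoglutarate and 50 µM Fe²⁺. NADH signal gain over 30 min defined activity.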
Starred values were filed as active, the others as inactive; i = inactive. Potency is the fitted concentration of half-maximal effect.

SMILES	KDM5B inhibitor
O=C(COc1ccc(Cl)cc1)Nc1nc2n(n1)C(c1ccccc1)CC(=O)N2 (stereo unspecified)	i
COCCOc1cc(-c2noc([C@@H]3CCCN3CC3CC3)n2)ccn1	i
Cc1noc(-c2cccs2)c1C(=O)NCCCCc1ccccc1	32µM*
CCC(COC)NC(=O)c1c(C)noc1-c1cc(OC)c(OC)c(OC)c1 (stereo unspecified)	28µM*
COC(=O)C1CCCN1S(=O)(=O)c1cc(Cl)ccc1Cl (stereo unspecified)	i
c1ccc(CCN2CCNc3cc(NCc4cccnc4)ncc3C2)cc1	35µM*
CN(C)c1nc2c(c(=O)[nH]1)CCN(Cc1cc(Cl)ccc1F)CC2	i
CC(C)N(C)CC#CC(O)(c1ccccc1)C1CCCC1 (stereo unspecified)	i
O=C1OC[C@@H]2CCN(C3CCCC3)Cc3ccc(F)cc3N12	i
CCCC(=O)Nc1ccc(-c2nc3cc(OC)ccc3o2)cc1	i
COc1ccccc1NC(=O)C(C)Sc1nc2ccccc2nc1C (stereo unspecified)	i
CCCn1c(NC(=O)COc2cccc(C)c2)nc2ccccc21	i
COc1cc(C(=O)Nc2sc3ccccc3c(=O)c2-c2ccc3c(c2)OCO3)cc(OC)c1OC	i
CCCn1nc(C(=O)N(C)Cc2cccc(OC)c2)c2ccccc2c1=O	i
O=C(NCCCn1ccnc1)c1ccc(S(=O)(=O)Nc2ccccc2)cc1	i
COC(=O)c1cccc(NC(=S)N[C@@H]2C=C[C@@H](c3c(C)nn(-c4ccc(C(C)C)cc4)c3C)C2)c1	i
O=C1Nc2ccc(Br)cc2C(=O)N2CC[C@H](NS(=O)(=O)c3cccs3)C[C@@H]12	i
CN(C)c1ccc(-c2nnnn2[C@H]2CO[C@H]3[C@@H]2OC[C@H]3OC(=O)Nc2ccc(Oc3ccccc3)cc2)cc1	13µM*
CSc1cccc(NC(=O)/C(=C/c2ccccc2Cl)c2ccccc2)c1	i
O=C(CC1CCCC1)N1CCCC(c2nc(C3CCOCC3)no2)C1 (stereo unspecified)	i
COc1ccc(S(=O)(=O)N2C[C@@H]3C[C@H](C2)c2ccc(NC(=O)c4ccc(C#N)cc4)c(=O)n2C3)cc1	i
COc1ccc(OC)c(NC(=O)Cn2c(-c3ccc(F)cc3)nc(C)c(CCO)c2=O)c1	20µM*
C[C@]12C[C@H](O)[C@@H]3c4ccc(O)cc4CC[C@H]3[C@@H]1CCC2=O	i
Cc1ccc(C(=O)N2CCC(C(=O)N3CCCCCC3)CC2)cc1S(=O)(=O)N1CCCCC1	i
Cn1nnnc1C1CCCN(C(=O)c2ccc3cc[nH]c3c2)C1 (stereo unspecified)	20µM*
SMILES	KDM5B inhibitor
CCC1c2ccsc2CCN1C(=O)CCNC(=O)c1ccc(F)cc1F (stereo unspecified)	i
COCCn1cnc2ccc(OCC3CC3)nc2c1=O	i
CCCc1noc(-c2ccn3c(CNC(=O)c4cccnc4)nnc3c2)n1	28µM*
Cn1nc(C(=O)OCCOc2ccc(Br)cc2)c2ccccc2c1=O	i
O=C(NCc1ccncc1)c1cc(C2CC2)nc2ccccc12	i
CCN(C(=O)CCC(=O)N1CCc2nc3cc(-c4ccc(OC)cc4)[nH]n3c(=O)c2C1)c1ccccc1	7.1µM*
COCCN1C(=O)c2ccccc2C(C(=O)NCc2ccccc2OC)C12CCCC2 (stereo unspecified)	18µM*
Cc1ccc(C)c(CSc2nc3ncccc3[nH]2)c1	i
O=C(CCc1ncc(-c2ccc(Cl)cc2)o1)Nc1ccccc1O	i
CC(O)c1cc2n(n1)CCN(C(=O)CCc1nc3ccc(F)cc3[nH]1)C2 (stereo unspecified)	i
CCCNC(=O)[C@@H]1Cc2c[nH]c3cccc(c23)[C@H](CC(C)C)N1	i
COC[C@@H]1CN(C(=O)COc2ccccc2)C[C@H]1C(N)=O	i
O=C(Cc1cccc(Cl)c1)N1CCC2(C1)C(=O)N(CCc1ccccc1)c1ccccc12 (stereo unspecified)	i
Clc1cnccc1CN1CC(CNc2ccccc2)C2(C1)CN(c1ccccc1)C2 (stereo unspecified)	i
COCCCNC(=O)c1cc2cc(Cl)ccc2nc1C	i
O=C(/C=C/c1ccc(Cl)cc1)c1ccc2ccccc2c1O	i
O=C(NCCC1=CCCCC1)c1cc2n(n1)CC(c1ccc(Cl)cc1)OC2 (stereo unspecified)	i
CCS(=O)(=O)N1CCc2cc(C(=O)CSc3nnc(C)n3C3CC3)ccc21	i
COc1ccc(N2CCN(C(=O)c3noc(-c4ccc(C)cc4)n3)CC2)cc1	i
Cc1cc(C(=O)NCC(F)(F)F)c2c(C3CCCNC3)noc2n1 (stereo unspecified)	i
Cn1nnnc1C1CCCN(C(=O)c2cccc3[nH]ccc23)C1 (stereo unspecified)	32µM*
COc1ccc(NC(=O)COc2ccccc2)c2cccnc12	i
